# Assay results as given in PMC4336329 (PLoS ONE, 2015).
# About 14,000 (4.5%) of roughly 310,000 compounds showed an effect of 50% or more. The effect is printed as a negative number. The sample holds strong results, similar compounds and a random draw of the others, so the mix is not that of the screen.
# Target: human ether-à-go-go-related gene (hERG) potassium channel (human, UniProt Q12809)
# Assay: primary screen, population patch clamp on CHO cells stably expressing hERG; higher = less effect of the substance
# 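Further: peak tail current of the secondary pulse compared with the same well before compound.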
# human ether-à-go-go-related gene (hERG) potassium channel, sequence (Q12809 whole entry, looked up): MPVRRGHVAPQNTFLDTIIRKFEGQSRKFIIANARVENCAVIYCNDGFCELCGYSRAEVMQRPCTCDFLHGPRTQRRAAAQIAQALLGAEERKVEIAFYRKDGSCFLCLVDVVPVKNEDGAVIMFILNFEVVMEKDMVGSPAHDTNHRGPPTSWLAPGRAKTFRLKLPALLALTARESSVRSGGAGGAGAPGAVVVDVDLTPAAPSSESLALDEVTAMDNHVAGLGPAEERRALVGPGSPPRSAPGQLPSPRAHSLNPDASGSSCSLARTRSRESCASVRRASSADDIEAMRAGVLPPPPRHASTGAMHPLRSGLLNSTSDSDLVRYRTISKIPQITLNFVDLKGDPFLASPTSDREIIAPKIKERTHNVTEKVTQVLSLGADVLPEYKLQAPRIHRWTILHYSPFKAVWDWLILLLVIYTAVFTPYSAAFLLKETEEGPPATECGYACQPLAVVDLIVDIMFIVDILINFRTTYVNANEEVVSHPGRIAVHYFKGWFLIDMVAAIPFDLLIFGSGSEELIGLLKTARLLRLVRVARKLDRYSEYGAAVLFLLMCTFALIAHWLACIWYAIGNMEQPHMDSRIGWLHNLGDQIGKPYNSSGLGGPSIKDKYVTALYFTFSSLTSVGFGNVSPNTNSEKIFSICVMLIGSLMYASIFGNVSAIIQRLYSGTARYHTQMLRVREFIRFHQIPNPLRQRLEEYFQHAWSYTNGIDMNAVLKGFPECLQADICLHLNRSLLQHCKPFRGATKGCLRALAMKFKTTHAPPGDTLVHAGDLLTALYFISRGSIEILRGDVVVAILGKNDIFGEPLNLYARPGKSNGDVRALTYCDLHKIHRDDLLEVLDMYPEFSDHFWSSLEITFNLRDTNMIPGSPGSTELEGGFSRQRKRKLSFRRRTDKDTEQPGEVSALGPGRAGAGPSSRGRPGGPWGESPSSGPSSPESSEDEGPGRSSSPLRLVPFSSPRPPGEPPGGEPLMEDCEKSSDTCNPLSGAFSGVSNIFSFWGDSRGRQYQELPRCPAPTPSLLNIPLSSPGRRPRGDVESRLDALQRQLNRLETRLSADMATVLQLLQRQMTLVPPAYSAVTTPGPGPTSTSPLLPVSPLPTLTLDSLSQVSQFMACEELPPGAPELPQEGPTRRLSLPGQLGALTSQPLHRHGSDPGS
row,Compound,"hERG current change (%, negative = inhibition) at 10uM [%]"
1,COc1cccc(CC2(CO)CCCN(Cc3ccc(OC(F)F)cc3)C2)c1 (centres unmarked),-68.6
2,COc1cc2c(cc1OC)C1=C(C#N)CC/C(=N\S(=O)(=O)c3ccccc3)N1CC2,-33.1
3,COc1cccc(OC)c1OCC(O)CN1CCN(c2ccccc2F)CC1.Cl (centres unmarked),-12.2
4,Cc1cc([N+](=O)[O-])nn1CC(=O)N/N=C/c1ccccc1F,-5.15
5,O=C(NCCCN1CCCCC1)C1(S(=O)(=O)c2ccc(Cl)cc2)CC1,-32.3
6,Cc1ccc(S(=O)(=O)N2CCC(C(=O)NCCCN3CCCC3=O)CC2)cc1C,7.98
7,CCN1/C(=C/C(=O)c2ccco2)Sc2ccccc21,8.09
8,Cc1cc(OCC(=O)NNC(=O)CCc2ccccc2)ccc1Br,17.6
9,COc1ccc(/C=N/NC(=O)c2ccncc2)cc1OC,15.5
10,Cc1cccc(CSCCNC(=O)CSCc2ccc([N+](=O)[O-])cc2)c1,-47.8
11,COc1ccccc1CSc1ncc(-c2ccc([N+](=O)[O-])cc2)[nH]1,-13.8
12,Nc1nn(S(=O)(=O)c2ccccc2)cc1-c1ccc([N+](=O)[O-])cc1,-9.96
13,CCOC(=O)C1CCN(C(=O)CN(c2cc(Cl)ccc2OC)S(=O)(=O)c2ccccc2)CC1,-67
14,Cc1cccc(NC(=O)[C@H](NC(=O)[C@@H]2Cc3ccccc3CN2)c2ccccc2)c1,-54.4
15,COc1cccc(CC2(CO)CCN(Cc3cccn3-c3cccnc3)CC2)c1,-47.7
16,COCc1nc2ccccc2n1CCc1ccccc1,-33.6
17,CCN(CCn1cccn1)C(=O)CCc1nnc(-c2ccc3c(c2)OCO3)o1,-5.68
18,COc1ccc(CN(C)C(=O)C2CCN(C(=O)Nc3ccccc3)CC2)cc1,-16.3
19,COc1ccc(S(=O)(=O)c2c(O)c3ccc(C(=O)Nc4ccccc4F)cc3[nH]c2=O)cc1,-0.579
20,Cc1c(C(c2ccc(F)cc2)c2c(O)c3ccccc3oc2=O)c(=O)n(-c2ccccc2)n1C (centres unmarked),-20.9

row,Compound,"hERG current change (%, negative = inhibition) at 10uM [%]"
1,O=C(COC(=O)COc1ccccc1[N+](=O)[O-])Nc1ccccc1Br,3.82
2,O=C(O)Cn1c(=O)c2c3c(sc2n(Cc2ccccc2)c1=O)CCCC3,16.6
3,CCC(=O)c1ccc(N2CCN(C(=O)c3ccccc3)CC2)c(F)c1,-70.1
4,CCOC(=O)c1nnn(-c2nonc2N)c1CN(CC)CC,-7.44
5,COc1ccc(CC2(CO)CCN(Cc3cccc4nccnc34)CC2)cc1,-70.9
6,Cc1cccc(C(=O)NCC(=O)N2CCN(S(=O)(=O)/C=C/c3ccccc3)CC2)c1,-18.5
7,CCOC(=O)N1CCN(CC(=O)Nc2ccc(Oc3ccccc3)cc2)CC1,-50.1
8,CCC(C)(C)n1nnnc1C(c1cc(OC)ccc1OC)N1CCC(C(N)=O)CC1 (centres unmarked),-1.9
9,Cc1ccc(NC(=O)CCN2C(=O)C3CCCCC3C2=O)c(O)c1 (centres unmarked),11.9
10,Cc1cc(Nc2ccccc2)c2c([N+](=O)[O-])ccc(C)c2n1,-24.7
11,CN1CCC(=NNC(=O)c2cc(-c3ccc(Cl)cc3)n[nH]2)CC1,-16.4
12,CCOc1cc(CNc2ccc(N(C)C)cc2)cc(Br)c1OCC(=O)NC(C)(C)C,-17
13,CCn1c2ccccc2c2cc(NC(=O)CSc3nnc(-c4ccc(OC)cc4)n3N)ccc21,-10.9
14,COc1cc(OC)cc(-c2sc3ccc(OC)cc3c2C#CCCO)c1,10.5
15,O=C(C[n+]1cccc(NC(=O)c2ccccc2)c1)c1ccccc1.[Br-],-18.1
16,Cc1ccc(CNc2ccc3c(c2)ncn3C(C)(C)C)cc1,-72.5
17,CC(C)Cc1ccc(S(=O)(=O)N2CCN(C(=O)c3ccco3)CC2)cc1,-11.1
18,Cc1ccc(/C=N/NC(=O)CSc2nc3ccccc3n2C)s1,-17.4
19,O=C(COC(=O)c1cnccn1)c1ccc(Br)cc1,0.614
20,OCCC1CN(Cc2cnc(-c3ccc(Cl)cc3)nc2)CCN1C1CCCCC1 (centres unmarked),-73.6

row,Compound,"hERG current change (%, negative = inhibition) at 10uM [%]"
1,c1ccc2[nH]c(CN3CCN(c4ncnc5c4oc4ccccc45)CC3)nc2c1,-73.1
2,O=C(COC(=O)c1ccc2c(c1)OCO2)Nc1ccccc1F,11.8
3,COC(=O)c1cc(S(=O)(=O)N2CCN(c3ccccc3)CC2)c[nH]1,7.6
4,Cc1ccc(CSCCNC(=O)CN(c2ccccc2)S(C)(=O)=O)cc1,1.75
5,CCOC(=O)Cn1nnnc1CN(Cc1ccccc1)Cc1cc2cc(CC)ccc2[nH]c1=O,-11.2
6,CC(C)C(=O)Nc1cccc(NC(=O)c2cccc(F)c2)c1,5.16
7,COC(=O)C1C(=O)N2CCCSC2=C(C#N)C1c1cccs1 (centres unmarked),1.49
8,Cc1cnc(C(=O)Nc2cc(S(=O)(=O)N3CCOCC3)ccc2N2CCN(C)CC2)cn1,-18.6
9,CN1CCN(CCOC2c3ccccc3CSc3ccc(Cl)cc32)CC1.O=C(O)/C=C\C(=O)O (centres unmarked),-57.2
10,Cc1nnc(C)n1/N=C/c1cc(Br)ccc1O,9.86
11,CCN(C(=O)CSc1nnnn1-c1ccccc1OC)C1CCS(=O)(=O)C1 (centres unmarked),21.2
12,O=C(CCC(=O)c1ccc(F)cc1)Nc1cccc(C(F)(F)F)c1,7.22
13,Cc1cc(NC(=O)c2ccccc2)n(-c2ccccc2)n1,30.8
14,Cc1nn(Cc2ccccc2Cl)c2sc(C(=O)OC3CCCC3=O)cc12 (centres unmarked),-4.19
15,CN1CCC(N(C)C(=O)c2cc(-c3ccccc3Cl)nc3ccccc23)CC1.Cl,-84.3
16,CCOc1ccc(OCCC(=O)N2CCN(S(=O)(=O)c3ccc(F)cc3)CC2)cc1,-6.61
17,O=C(COc1ccccc1)Nc1ccc2oc(=O)ccc2c1,4.76
18,CCOc1ccc2nc(SC3CC(=O)N(c4ccc(C)cc4)C3=O)sc2c1 (centres unmarked),-6.29
19,C=CCn1c2ccccc2c2nnc(SCc3ccc4nonc4c3)nc21,0.592
